Bioassay records (PubChem)
The list is not random: actives were taken first. Their share in the collection is about 11%.
IMPase cell inh – qHTS Assay for Identifying the Cell-Membrane Permeable IMPase Inhibitors. Inositol monophosphatase 1 (Rattus norvegicus), P97697. 120,000 tested, under 10 active. CHO-M1 cells, IP1 accumulation, HTRF TR-FRET ratio. inhibition (IP1 accumulation), % at 46.1 µM. AID 901, 2007; active means well fitted curve in the direction sought with a large enough effect in the signal ratio, not every such curve was filed as active; inconclusive means small, poorly fitted or top-dose-only effect, or a change in a side signal; inactive means no such curve, though single readings can be large or run the other way; the % refers to the signal ratio;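 further: cells stimulated with carbachol in lithium chloride buffer; plate controls were DMSO basal wells for no effect and reference inhibitor wells for full effect; higher means more IMPase inhibition seen as more IP1 and lower FRET ratio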
Target sequence (P97697 whole entry, looked up): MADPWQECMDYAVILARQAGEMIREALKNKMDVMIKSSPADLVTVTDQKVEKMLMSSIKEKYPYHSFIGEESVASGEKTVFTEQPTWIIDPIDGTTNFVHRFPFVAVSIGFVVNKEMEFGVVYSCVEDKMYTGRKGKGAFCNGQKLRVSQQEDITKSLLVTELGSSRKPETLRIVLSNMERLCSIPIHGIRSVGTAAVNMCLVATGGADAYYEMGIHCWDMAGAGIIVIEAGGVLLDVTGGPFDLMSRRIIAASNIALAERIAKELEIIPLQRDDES
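Cellular IMPase inhibition is scored as a rise in cytosolic IP1, detected by competitive TR-FRET between d2-labelled IP1 and a europium anti-IP1 antibody. M1-expressing CHO cells were stimulated with carbachol for 30 min at 37C, with lithium (50 mM LiCl) present in the buffer.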
IMPase Li cell – qHTS Assay for Identifying the Cell-Membrane Permeable IMPase Inhibitors: Potentiation with Lithium. CHO-M1 cells, IP1 TR-FRET (IP-One), carbachol + lithium. Potency, µM (titrated, usually from 59.4 µM), for inactives: at the top dose activity, negative = IMPase inhibition, actives largely listed as inhibitors. 210,000 compounds, 0.35% hits. AID 1457, 2008;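 further: IP1 builds up when IMPase is blocked and the TR-FRET signal falls; potency means the concentration at half of the fitted maximal effect; plate controls were basal vehicle for no effect and high inhibitor control for full effect; nearly all actives have a fitted effect of over 50% in size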
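CHO cells stably expressing M1 receptor (2000/well) were cultured 16–30 h, then exposed to compounds with a small lithium addition for 30 min at 37C. IP1 was measured by TR-FRET competition; AC50 from Hill fits.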
ALOX12 inhib – qHTS Assay for Inhibitors of 12-hLO (12-human lipoxygenase). AID 1452, 2008. purified 12-hLO, xylenol orange hydroperoxide absorbance. Potency, µM (titrated, usually from 57.1 µM), without a hit: top-dose activity change, negative = inhibition, actives largely listed as inhibitors. 150,000 compounds, 0.12% hits; further: potency means the concentration at half of the fitted maximal effect; nearly all actives have a fitted effect of over 55% in size
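Xylenol orange chromogenic assay: hydroperoxide from 12hLO oxidises Fe(II), giving red-shifted Fe(III)-XO absorbance. Conditions: 150 nM enzyme, 40 uM arachidonic acid, 25 mM Hepes pH 7.0, 0.01% Triton X-100, 30 min, room temperature.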
HPGD block – qHTS Assay for Inhibitors of HPGD (15-Hydroxyprostaglandin Dehydrogenase). 150,000 compounds, 4.3% hits. Potency, µM, for the others: top-dose activity change, negative = inhibition, hits mostly inhibitors. purified HPGD, NADH fluorescence kinetic, PGE2 substrate; active means well fitted inhibition curve with a large enough effect, not every such curve was filed as active; inconclusive means small, poorly fitted or top-dose-only effect, or another doubt; inactive means no such curve, though single readings can be large or run the other way; further: potency means the concentration at half of the fitted maximal effect
Target sequence (P15428 whole entry, looked up): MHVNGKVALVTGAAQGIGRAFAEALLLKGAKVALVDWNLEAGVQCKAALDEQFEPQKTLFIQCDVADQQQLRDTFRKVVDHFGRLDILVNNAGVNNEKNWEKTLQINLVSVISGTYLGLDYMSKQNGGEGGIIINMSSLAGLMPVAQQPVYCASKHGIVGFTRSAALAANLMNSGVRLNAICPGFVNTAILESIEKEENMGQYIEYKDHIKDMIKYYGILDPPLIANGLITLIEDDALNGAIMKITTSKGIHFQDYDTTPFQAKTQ
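NADH formation kinetics: reaction with 30 uM PGE2 and 1 mM NAD+ (final), 20 nM enzyme, Tris-HCl pH 8 with Tween 20, after 15 min compound preincubation at room temperature. Fluorescence change, last versus first of five reads.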
PNC inhibitor – High Content Assay for Compounds that inhibit the Assembly of the Perinucleolar Compartment; activity change (PNC), negative = inhibition, % at 10 µM; PC3M PTB-GFP, PNC prevalence imaging, 16 h; stronger effect = lower value; 140,000 compounds, 3.1% hits;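 active means readout at or below -70, meaning at least 70% loss of cells showing the perinucleolar compartment, a nuclear body marking cancer cells; inconclusive means readout between -30 and a set limit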;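 further: plate controls were DMSO wells for no effect and camptothecin positive control wells for full effect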
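Compounds are pinned in duplicate onto adhered PC3M cells stably expressing GFP-tagged PTB and incubated 16 h at 37 C. Cells are then fixed, nuclei stained with Hoechst, and PNC-positive cells counted.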
ALDH1A1 block – qHTS Assay for Inhibitors of Aldehyde Dehydrogenase 1 (ALDH1A1). Aldehyde dehydrogenase 1A1 (Homo sapiens), P00352. Purified ALDH1A1, NADH fluorescence, propionaldehyde substrate. Potency, µM (series often up to 75.3 µM), without a hit: at the highest dose activity, negative = inhibition, most hits filed as inhibitors. 220,000 compounds, 7.3% hits. AID 1030, 2008; active means well fitted inhibition curve with a large enough effect, not every such curve was filed as active; inconclusive means small, poorly fitted or top-dose-only effect, or another doubt; inactive means no such curve, though single readings can be large or run the other way;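 further: potency means the concentration at half of the fitted maximal effect; plate controls were no enzyme wells and a reference inhibitor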
Starred values were filed as active, the others as inactive; [ ] = remark or other dose. Unless noted, the call rests on the fitted dose curve; in most records, active means well fitted curve in the direction sought with a large enough effect; inconclusive means small, poorly fitted or top-dose-only effect, or another doubt; inactive means no such curve, though single readings can be large; an effect the other way counts as inactive or inconclusive. Unless noted, on the % scale 0 is the no-effect control and ±100 the full control effect.

Results for Nc1ccccc1SCC(=O)Nc1nccs1 ?
IMPase Li cell: 3%; ALDH1A1 block: 1%

How did COCCOC(=O)c1c(C)oc2ccc(NS(=O)(=O)c3ccccc3)cc12 do in these assays?
IMPase cell inh: 1; IMPase Li cell: 20%[38.3 µM]; ALOX12 inhib: 0%; HPGD block: -15%; PNC inhibitor: 24; ALDH1A1 block: 20µM*

What do the screens show for `CC(=O)Nc1ccccc1`?
IMPase Li cell: 5%; ALOX12 inhib: 2%; HPGD block: -7%; ALDH1A1 block: 8%

What do the screens show for `Cc1ccc(C(=O)NC(=S)Nc2cc(-c3nc4ccccc4s3)ccc2C)cc1`?
IMPase cell inh: -1; IMPase Li cell: -13%[38.3 µM]; ALOX12 inhib: 2%; HPGD block: -11%; PNC inhibitor: -109*; ALDH1A1 block: -8%

What do the screens show for `O=C(O)c1ccc(COc2ccc(CO)cc2Cl)cc1`?
IMPase cell inh: 8; IMPase Li cell: 35%[38.3 µM]; ALOX12 inhib: -2%; HPGD block: 16µM*; PNC inhibitor: 21; ALDH1A1 block: 15%

Results for COc1ccc(N(C(=O)c2cccc(C)c2)S(=O)(=O)c2ccc(C)cc2)cc1 ?
IMPase cell inh: 2

How did O=C1c2cccc3cccc(c23)C(=O)N1Nc1ccccc1 do in these assays?
IMPase Li cell: -1%; ALDH1A1 block: 25µM*

Results for Cc1nn(-c2ccccc2)c(OC(=O)c2ccc(Br)cc2)c1S(=O)(=O)c1ccccc1 ?
IMPase cell inh: 6

Results for N#CC1=C(SCC(=O)NC2CCCCC2)NC(=O)CC1c1ccco1 (configuration not stated) ?
IMPase cell inh: -3; IMPase Li cell: 12%[38.3 µM]; ALOX12 inhib: 3%; HPGD block: -17%; PNC inhibitor: 21; ALDH1A1 block: 11µM*

How did COc1ccccc1NC(=O)CN1CCN(CC(=O)Nc2ccc(OCc3ccccc3)cc2)CC1 do in these assays?
IMPase cell inh: 8; IMPase Li cell: 19%[38.3 µM]; ALOX12 inhib: 1%; HPGD block: -7%; PNC inhibitor: 49; ALDH1A1 block: inconclusive

How did COc1cc(-c2ccccc2)nc2ccccc12 do in these assays?
IMPase cell inh: 22; IMPase Li cell: 21%; ALOX12 inhib: -9%; HPGD block: 28µM*; PNC inhibitor: 224; ALDH1A1 block: -1%

Results for COC[C@H]1OC=C[C@@H](OC)[C@@H]1OC ?
IMPase Li cell: 16%; HPGD block: -3%; ALDH1A1 block: -1%

How did Nc1nn(-c2ccccc2)c(N)c1N=Nc1ccccc1 do in these assays?
IMPase Li cell: 3%; ALOX12 inhib: -4%; HPGD block: -20%; PNC inhibitor: -20; ALDH1A1 block: 5%

Results for CCOc1ccc(S(=O)(=O)Nc2ccccc2C(=O)N2CCCC2)cc1 ?
IMPase Li cell: 3%; ALDH1A1 block: -8%

What do the screens show for `CCOc1ccc(NS(=O)(=O)c2ccc3[nH]cc(C(=O)NCC4CCCO4)c(=O)c3c2)cc1` (configuration not stated)?
IMPase cell inh: 5; IMPase Li cell: inconclusive; ALOX12 inhib: -2%; HPGD block: inconclusive; PNC inhibitor: 10; ALDH1A1 block: inconclusive

Results for COc1ccccc1-n1c(-c2cccnc2)n[nH]c1=S ?
IMPase cell inh: -2; IMPase Li cell: 16%[38.3 µM]; ALOX12 inhib: -1%; HPGD block: -14%; PNC inhibitor: -3; ALDH1A1 block: inconclusive
